According to PubChem BioAssay (NCATS):
Where “and” joins values, the source holds several entries; their conditions need not be identical. Identical values can stand only once. Inconclusive results are not listed. Calls of active or inactive are those of the source. Unless noted, the call rests on the fitted dose curve; in most records, active means well fitted curve in the direction sought with a large enough effect; inconclusive means small, poorly fitted or top-dose-only effect, or another doubt; inactive means no such curve, though single readings can be large; an effect the other way counts as inactive or inconclusive.

Tests used:
[1] = biological target: Tumor necrosis factor (Homo sapiens) (UniProt P01375); experiment: qHTS assay to identify small molecules that stimulate Tumor Necrosis Factor-alpha (TNF-alpha) secretion (AID 651757; active means well fitted curve in the direction sought with a large enough effect in the signal ratio; the % refers to the signal ratio; further: 0% is about no effect)
Tumor necrosis factor (Homo sapiens), sequence (P01375 whole entry, looked up): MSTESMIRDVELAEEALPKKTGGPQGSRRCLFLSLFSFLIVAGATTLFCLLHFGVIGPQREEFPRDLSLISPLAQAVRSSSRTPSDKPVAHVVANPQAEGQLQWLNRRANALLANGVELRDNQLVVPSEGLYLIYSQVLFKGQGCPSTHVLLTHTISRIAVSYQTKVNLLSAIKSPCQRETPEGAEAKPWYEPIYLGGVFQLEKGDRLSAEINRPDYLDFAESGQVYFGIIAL
Method in brief: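 THP-1 cells, 3000/well; compound 17 hrs, 37 C; add cryptate/XL665 anti-TNF-alpha antibody pair; 3 hr RT; TR-FRET (HTRF) read of secreted TNF-alpha. Quantitative HTS format.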

[2] = qHTS assay for environmental chemicals that activate the Aryl hydrocarbon Receptor (AhR) signaling pathway (AID 651777); conditions: 1A2-DRE human hepatoma cells, luciferase, 24 h; activation: hits give high values; further: nearly all actives have a fitted effect of over 15% in size; further: potency means the concentration at half of the fitted maximal effect; on activation: % of control where 0% means no effect
Method in brief: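 Concentration–response screening used 1,200 1A2-DRE cells per well, 24 hr compound exposure (37 C, 5% CO2), and One-Glo luminescence as the AhR-driven CYP1A2 reporter signal.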

[3] = biological target: Peroxisome proliferator-activated receptor alpha (Homo sapiens) (UniProt Q07869); experiment: qHTS assay for small molecule agonists of the peroxisome proliferator-activated receptor alpha (PPARalpha) signaling pathway (AID 651778); conditions: PathHunter PPARalpha complementation, chemiluminescence, 6 h; max response: hits give high values; further: potency means the concentration at half of the fitted maximal effect; on max response: % of control where 0% means no effect
Peroxisome proliferator-activated receptor alpha (Homo sapiens), sequence (Q07869 whole entry, looked up): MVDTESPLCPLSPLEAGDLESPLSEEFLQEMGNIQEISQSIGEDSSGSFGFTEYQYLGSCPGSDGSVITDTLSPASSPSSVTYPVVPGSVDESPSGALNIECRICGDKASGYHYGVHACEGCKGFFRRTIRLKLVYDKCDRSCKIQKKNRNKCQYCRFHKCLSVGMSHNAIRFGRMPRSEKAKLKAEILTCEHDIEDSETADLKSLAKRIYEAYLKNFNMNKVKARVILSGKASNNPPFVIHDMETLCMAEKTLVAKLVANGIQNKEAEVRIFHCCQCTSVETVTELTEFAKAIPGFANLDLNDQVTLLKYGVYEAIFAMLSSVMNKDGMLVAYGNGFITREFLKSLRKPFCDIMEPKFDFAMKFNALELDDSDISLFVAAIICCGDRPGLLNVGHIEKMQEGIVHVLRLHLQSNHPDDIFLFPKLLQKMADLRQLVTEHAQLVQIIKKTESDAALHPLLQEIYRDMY
Method in brief: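 Chemiluminescence from complemented enzyme reported PPARalpha activation in cells after 6 hr of compound treatment at 37 C. The detection reagent was incubated for 60 min at room temperature, and compounds were scored as agonists.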

[4] = qHTS assay for small molecule antagonists of the retinoid-related orphan receptor gamma (ROR-gamma) signaling pathway - cell viability counter screen (AID 720652; active means well fitted curve in the direction sought with a large enough effect in the repeat runs; an effect the other way counts as inactive or inconclusive;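 further: CHO reporter cells with doxycycline-induced ROR-gamma expression; series mostly up to about 92 µM; compound exposure lasted 16 hr before ATP read; on the % scale 0 is the no-effect control and ±100 the full control effect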)
Method in brief: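 CHO RORE-LUC/TET-ROR line, 1,000 cells/well, 37 C 5% CO2 5 hr; cpd or DMSO + doxycycline induction, 16 hr. CellTiter-Glo, 30 min RT, luminescence = ATP content.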

[5] = qHTS assay for small molecule agonists of the antioxidant response element (ARE) signaling pathway measured by Nrf2-dependant transcriptional activity - cell viability counter screen (AID 720653; active means well fitted curve in the direction sought with a large enough effect in the repeat runs; an effect the other way counts as inactive or inconclusive; further: on the % scale 0 is the no-effect control and ±100 the full control effect); conditions: ARE-bla HepG2 viability, CellTiter-Glo ATP luminescence, 16 h; max response: hits give low values
Method in brief: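 Cytotoxicity counter screen: intracellular ATP quantified by CellTiter-Glo luminescence in the same ARE-bla HepG2 plates, after 16 h compound exposure and a 2 h beta-lactamase substrate step.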

[6] = qHTS Assay for Identifying Gametocytocidal Compounds (AID 743244); further: potency means the concentration at half of the fitted maximal effect;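 on max response: on the % scale 0 is the no-effect control and ±100 the full control effect; actives lower the fluorescent signal which means gametocytes are killed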; conditions: P. falciparum 3D7 stage III-V gametocytes, alamarBlue, 72 h; max response: hits give low values
Method in brief: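 Compounds are pinned into medium, gametocytes (stage III–V, 3D7, 20,000 cells/well) added, and plates held 72 h at 37 °C in 5% CO2. AlamarBlue follows for 24 h before fluorescence reading.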

[7] = biological target: Tyrosine-protein kinase Yes (Homo sapiens) (UniProt P07947); experiment: qHTS for small molecule inhibitors of Yes1 kinase: Primary Screen (AID 686947); further: nearly all actives have a fitted effect of over 60% in size; further: potency means the concentration at half of the fitted maximal effect
Tyrosine-protein kinase Yes (Homo sapiens), sequence (P07947 whole entry, looked up): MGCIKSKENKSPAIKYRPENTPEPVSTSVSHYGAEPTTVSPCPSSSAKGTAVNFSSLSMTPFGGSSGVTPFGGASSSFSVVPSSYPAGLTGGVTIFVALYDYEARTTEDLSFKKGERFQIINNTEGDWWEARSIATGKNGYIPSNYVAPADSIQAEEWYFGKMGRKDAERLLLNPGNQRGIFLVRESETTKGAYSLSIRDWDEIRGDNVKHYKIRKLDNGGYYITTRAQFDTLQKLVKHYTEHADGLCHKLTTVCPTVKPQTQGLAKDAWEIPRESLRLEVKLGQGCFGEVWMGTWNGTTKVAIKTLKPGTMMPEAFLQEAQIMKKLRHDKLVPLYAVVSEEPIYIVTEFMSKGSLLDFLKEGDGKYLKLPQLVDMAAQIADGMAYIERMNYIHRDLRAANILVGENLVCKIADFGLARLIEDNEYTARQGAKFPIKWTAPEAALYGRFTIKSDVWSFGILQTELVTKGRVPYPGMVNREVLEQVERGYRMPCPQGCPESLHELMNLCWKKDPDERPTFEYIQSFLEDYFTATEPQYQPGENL
Method in brief: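 In this qHTS format, inhibition is expressed relative to DMSO controls with enzyme (maximum) and without enzyme (minimum). The 60 min room-temperature reaction uses 0.1 mM ATP, with ADP detected by luminescence.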

[8] = biological target: Arylsulfatase A (Homo sapiens) (UniProt P15289); experiment: qHTS screen for enhancers of Arylsulfatase A (ASA1): LOPAC Validation Assay (AID 720538); conditions: outcome: dose series up to 57.5 µM
Arylsulfatase A (Homo sapiens), sequence (P15289 whole entry, looked up): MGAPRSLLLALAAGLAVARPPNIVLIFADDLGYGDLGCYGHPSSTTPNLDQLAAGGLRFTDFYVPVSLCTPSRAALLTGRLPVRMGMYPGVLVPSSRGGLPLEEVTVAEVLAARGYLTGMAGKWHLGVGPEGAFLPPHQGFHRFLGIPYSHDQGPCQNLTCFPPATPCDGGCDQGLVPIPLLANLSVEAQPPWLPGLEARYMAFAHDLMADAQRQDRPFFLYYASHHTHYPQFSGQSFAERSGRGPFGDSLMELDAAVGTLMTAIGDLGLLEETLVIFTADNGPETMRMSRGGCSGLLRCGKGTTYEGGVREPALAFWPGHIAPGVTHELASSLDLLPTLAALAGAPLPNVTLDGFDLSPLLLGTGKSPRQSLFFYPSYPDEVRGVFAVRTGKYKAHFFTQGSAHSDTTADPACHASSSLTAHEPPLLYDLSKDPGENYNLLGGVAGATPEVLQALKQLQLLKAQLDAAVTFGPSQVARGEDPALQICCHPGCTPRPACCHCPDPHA
Method in brief: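 Cell-based enhancement test: residual ASA activity in SV40-transformed I179S patient fibroblasts is measured by pNCS turnover (0.5mM final, 14h, room temperature) following 48h compound incubation; higher fluorescence indicates activation.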

[9] = qHTS for compounds that reverse cellular toxicity of Amyloid beta (A-beta) peptide in yeast: LOPAC Validation Assay (AID 720559);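 further: plate controls were DMSO for no effect and equimolar ferric chloride plus clioquinol rescue for full effect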
Method in brief: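 Here, A-beta-toxic yeast grow with test compounds at 30 C for 48 hr before optical density at 600 nm is recorded; data are normalized against DMSO and the FeCl3-clioquinol control.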

[10] = qHTS for Activators of Parkin Expression: LOPAC Validation Assay (NLuc Reporter) (AID 720572)
Method in brief: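 Compound effects on Parkin promoter activity were measured as NanoLuc luminescence after 24 h at 37 C. The neuronal reporter line also carried FLuc, which was read first. LOPAC compounds were tested at 7 concentrations, with normalization to DMSO (0%) and positive control (100%).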

[11] = qHTS for Activators of Parkin Expression: LOPAC Validation Assay (FLuc Reporter) (AID 720573)
Method in brief: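 Readout is FLuc luminescence from neuronal reporter cells (Parkin promoter, FLuc plus NLuc) after 24 h compound exposure in dose response. Values normalized to neutral DMSO and positive-control compounds.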

[12] = biological target: T1, Hexokinase-4 (Homo sapiens) + Glucokinase regulatory protein (Homo sapiens) (UniProt P35557+Q14397); experiment: qHTS assay for inhibitors of recombinant human GCK-GKRP interaction: Diaphorase-coupled assay (AID 743205)
T1 sequence (P35557 whole entry, looked up): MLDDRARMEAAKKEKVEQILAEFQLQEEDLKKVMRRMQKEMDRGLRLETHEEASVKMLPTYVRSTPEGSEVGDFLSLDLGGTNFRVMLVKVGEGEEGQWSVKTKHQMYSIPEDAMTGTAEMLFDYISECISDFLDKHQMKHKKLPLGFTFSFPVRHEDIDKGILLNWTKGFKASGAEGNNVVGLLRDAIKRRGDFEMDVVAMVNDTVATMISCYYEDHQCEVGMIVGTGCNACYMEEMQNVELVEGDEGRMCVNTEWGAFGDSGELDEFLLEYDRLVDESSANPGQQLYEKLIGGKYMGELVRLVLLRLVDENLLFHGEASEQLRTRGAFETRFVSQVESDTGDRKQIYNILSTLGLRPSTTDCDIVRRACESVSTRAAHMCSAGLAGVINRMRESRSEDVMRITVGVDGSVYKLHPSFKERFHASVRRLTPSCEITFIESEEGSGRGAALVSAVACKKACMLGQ
T1 sequence (Q14397 whole entry, looked up): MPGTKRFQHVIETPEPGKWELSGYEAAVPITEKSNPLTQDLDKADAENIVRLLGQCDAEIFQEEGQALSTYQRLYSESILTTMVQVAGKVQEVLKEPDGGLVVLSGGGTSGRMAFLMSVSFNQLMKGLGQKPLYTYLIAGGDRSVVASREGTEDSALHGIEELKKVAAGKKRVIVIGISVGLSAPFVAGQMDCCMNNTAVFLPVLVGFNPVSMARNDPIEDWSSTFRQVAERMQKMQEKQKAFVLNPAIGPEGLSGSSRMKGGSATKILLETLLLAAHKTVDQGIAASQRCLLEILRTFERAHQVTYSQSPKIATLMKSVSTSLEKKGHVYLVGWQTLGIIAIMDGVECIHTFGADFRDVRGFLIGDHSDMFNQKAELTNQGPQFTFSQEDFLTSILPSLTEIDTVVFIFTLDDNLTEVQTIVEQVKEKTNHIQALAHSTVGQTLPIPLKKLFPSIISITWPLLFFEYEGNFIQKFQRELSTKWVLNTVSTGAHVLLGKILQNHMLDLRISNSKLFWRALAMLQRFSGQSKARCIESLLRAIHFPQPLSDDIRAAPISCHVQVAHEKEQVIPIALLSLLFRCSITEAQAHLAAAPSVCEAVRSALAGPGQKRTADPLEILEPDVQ
Method in brief: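 Signal derives from resorufin generated by diaphorase, linked to GCK turnover of glucose (5 mM) and ATP (0.4 mM). Enzyme complex was added after a 20-minute compound preincubation and monitored for 30 minutes.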

[13] = biological target: T1, Hexokinase-4 (Homo sapiens) + Glucokinase regulatory protein (Homo sapiens); experiment: qHTS assay for inhibitors of recombinant human GCK-GKRP interaction: ADP-Glo assay (AID 743206);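 further: plate controls were DMSO plus enzyme for no effect and no enzyme for full effect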
Method in brief: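 Pin-transferred compounds meet a 15 nM GST-GCK/15 nM FLAG-GKRP/2 uM S6P mix (dispense concentrations). ATP is then added to 0.4 mM final with 5 mM glucose, and the reaction runs 60 min at room temperature. ADP is quantified luminescently.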

[14] = biological target: T1, Hexokinase-4 (Homo sapiens) + Glucokinase regulatory protein (Homo sapiens); experiment: qHTS assay for inhibitors of recombinant human GCK-GKRP interaction: HTRF assay (AID 743207);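 further: 0% = DMSO with GCK present and -100% = DMSO wells lacking GCK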
Method in brief: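 Titration screening format: recombinant GST-GCK and FLAG-GKRP at 5 nM, S6P at 2 uM, labelled anti-tag antibodies, 60 min at RT, dual-wavelength HTRF readout.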

[15] = qHTS for small molecule inhibitors of Yes1 kinase: Counter Assay (AID 686950);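 further: no kinase present so only ADP-Glo detection of a fixed ADP amount is tested; luminescence from ADP-Glo reporting ADP in a fixed ATP and ADP mixture; series mostly up to about 77 µM; 0% = DMSO wells with ATP plus ADP and -100% = ATP-only wells without ADP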
Method in brief: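 ADP-Glo luminescence read after a 60 min room-temperature incubation of compound with an ATP/ADP mix (0.08 mM/0.02 mM) and no kinase, following a 20 min compound preincubation. Signal scaled between ATP+ADP (max) and 0.1 mM ATP-only (min) wells; Tris pH 7.5, Mg2+, DTT.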

[16] = biological target: Nuclear receptor ROR-gamma (Homo sapiens) (UniProt P51449); experiment: qHTS assay for small molecule antagonists of the retinoid-related orphan receptor gamma (ROR-gamma) signaling pathway (AID 651802);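 further: CHO cells with doxycycline-induced ROR-gamma expression; luciferase reporter luminescence driven by ROR response element; series mostly up to about 92 µM; on the % scale 0 is the no-effect control and ±100 the full control effect; nearly all actives have a fitted effect of over 60% in size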
Nuclear receptor ROR-gamma (Homo sapiens), sequence (P51449 whole entry, looked up): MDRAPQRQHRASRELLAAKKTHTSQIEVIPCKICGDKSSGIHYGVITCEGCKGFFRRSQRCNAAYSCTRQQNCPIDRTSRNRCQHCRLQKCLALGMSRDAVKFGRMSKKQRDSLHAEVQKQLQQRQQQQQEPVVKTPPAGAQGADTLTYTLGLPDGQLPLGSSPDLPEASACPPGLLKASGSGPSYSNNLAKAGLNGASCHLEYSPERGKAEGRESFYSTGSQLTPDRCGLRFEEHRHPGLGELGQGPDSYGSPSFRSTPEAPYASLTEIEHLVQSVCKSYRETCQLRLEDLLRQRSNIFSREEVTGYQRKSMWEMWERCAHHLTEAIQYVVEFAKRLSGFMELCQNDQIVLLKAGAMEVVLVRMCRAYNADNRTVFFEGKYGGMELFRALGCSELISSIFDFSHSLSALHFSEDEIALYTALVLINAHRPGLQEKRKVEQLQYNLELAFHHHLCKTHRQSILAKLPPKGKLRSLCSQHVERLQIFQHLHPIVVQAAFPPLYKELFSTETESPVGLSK
Method in brief: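 Luciferase read-out: ONE-Glo luminescence after 30 min at room temperature, following 16hr doxycycline induction at 37C, 5% CO2 of CHO cells with TET-inducible ROR and RORE-LUC reporter; decreased luminescence = reduced reporter activity.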

[17] = qHTS assay to identify small molecules that stimulate interleukin-8 (IL-8) secretion (AID 651758; active means well fitted activation curve with a large enough effect in the signal ratio; the % refers to the signal ratio; further: 0% is about no effect)
Method in brief: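 Secreted IL-8 measured homogeneously by TR-FRET (two labelled anti-IL-8 antibodies, 1-3 h at room temperature) after a 16 h, 37 C compound treatment of THP-1 cells at 2000 cells/well.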

CN(C)[C@@H]1C(=O)C(C(N)=O)=C(O)[C@@]2(O)C(=O)C3=C(O)c4c(O)cccc4[C@@](C)(O)[C@H]3[C@H](O)[C@@H]12
inactive: outcome [1] | activation [2] 0.477% and 1.23% and -3.54% | max response [3] -3.16% and 0.185% and -4.32% | Potency [4] | max response [5] -0.377% and -4.28% and 10.9% | max response [6] -4.72% and -5.37%

Cc1nc2cnc3ccc(C#Cc4cccnc4)cc3c2n1-c1ccc(C(C)(C)C#N)cc1
active: Potency [7] 2.18 µM | Potency [6] 5.9 µM

C=CCN1CC[C@]23CCCCC2[C@H]1Cc1ccc(O)cc13 (some centres not stated)
inactive: outcome [8] inactive; inhibitor; fitted 0.0301 uM | outcome [9] | outcome [10] | outcome [11] | outcome [12] | outcome [13] | outcome [14]

Cc1nc(-c2ccc(-c3ccc(C(=O)N4CCc5cc6c(cc54)C4(CCN(C)CC4)CO6)cc3)c(C)c2)no1
inactive: outcome [15] | max response [6] -4.85%

O=C(O)CCCOc1ccc(Cl)cc1Cl
inactive: activation [2] 4.85% | max response [3] 5.21% | max response [5] -1.4% | max response [6] 19%

Nc1ccccc1N
active: Potency [2] 39.8 µM

NC(=O)CN1CC(O)CC1=O (configuration not stated)
inactive: outcome [8] | outcome [9] | outcome [10] | outcome [11] | outcome [12] | outcome [13] | outcome [14] | max response [6] -2.78% and 8.87%

O=[N+]([O-])/N=C1\NCCN1Cc1ccc(Cl)nc1
inactive: max response [3] -0.352% | max response [5] 8.85% | max response [6] 3.56% and 4.82%

CC(=O)Nc1ccc(OC[C@](C)(O)C(=O)Nc2ccc([N+](=O)[O-])c(C(F)(F)F)c2)cc1
inactive: Potency [7] | outcome [15] | max response [6] 0.149%

O=C(O)C(Cl)Cl
inactive: outcome [1] | activation [2] 3.85% and 0.254% | max response [3] -0.693% and -4.76% | Potency [16] | max response [5] -10.5% and 2.18% | max response [6] -4.42% and 4.64%

Nc1ccc(N=Nc2ccccc2)cc1
inactive: max response [3] -2.06% | max response [5] -5.85% | max response [6] 11.9%

C1CCC(NC2CCCCC2)CC1
inactive: outcome [1] | outcome [17] | activation [2] -1.28% and -0.443% and 0.0289% | max response [3] 0.749% and -0.258% and -1.01% | Potency [16] | Potency [4] | max response [5] 1.26% and -8.57% and 6.08% | max response [6] 18.7%

CCCCC(CC)COC(=O)c1ccccc1C(=O)O (configuration not stated)
active: Potency [3] 28.2 µM

O=C(Oc1ccc([N+](=O)[O-])cc1)N1CCC(C(O)(c2ccc3c(c2)OCO3)c2ccc3c(c2)OCO3)CC1
active: Potency [7] 2.44 µM
inactive: outcome [15] | max response [6] -4.93%
